Results on 93 compounds are retold here after PubChem BioAssay AID1619 (SRMLSC, 2009).

One may read the inhibition as the relative decrease from the control value, in per cent.

About 830 (0.38%) of roughly 220,000 compounds were called active. A selection follows. Entries with a potency or affinity are not part of this list. A number with no mark means an inactive call.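 How the source made its calls: active means compound inhibiting the enzyme by more than half at any dose during confirmatory dose-response retesting; inconclusive means strong single-dose inhibitors picked by rank but not retested; inactive means the rest.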

The target of the test is Leucine aminopeptidase (Plasmodium falciparum (isolate 3D7)) (UniProt Q8IL11). The experiment in a line: P. falciparum M17LAP inhibitors, primary screen, biochemical, fluorogenic H-Leu-NHMec substrate, 1536-well (AID 1619).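 Further: plate controls were full reaction with DMSO carrier for no effect and no enzyme background for full effect.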 To be noted: recombinant M17LAP, H-Leu-NHMec fluorogenic kinetic assay; at 30 µM; hits give high values.
Chain of Leucine aminopeptidase (Plasmodium falciparum (isolate 3D7)) (Q8IL11 whole entry, looked up): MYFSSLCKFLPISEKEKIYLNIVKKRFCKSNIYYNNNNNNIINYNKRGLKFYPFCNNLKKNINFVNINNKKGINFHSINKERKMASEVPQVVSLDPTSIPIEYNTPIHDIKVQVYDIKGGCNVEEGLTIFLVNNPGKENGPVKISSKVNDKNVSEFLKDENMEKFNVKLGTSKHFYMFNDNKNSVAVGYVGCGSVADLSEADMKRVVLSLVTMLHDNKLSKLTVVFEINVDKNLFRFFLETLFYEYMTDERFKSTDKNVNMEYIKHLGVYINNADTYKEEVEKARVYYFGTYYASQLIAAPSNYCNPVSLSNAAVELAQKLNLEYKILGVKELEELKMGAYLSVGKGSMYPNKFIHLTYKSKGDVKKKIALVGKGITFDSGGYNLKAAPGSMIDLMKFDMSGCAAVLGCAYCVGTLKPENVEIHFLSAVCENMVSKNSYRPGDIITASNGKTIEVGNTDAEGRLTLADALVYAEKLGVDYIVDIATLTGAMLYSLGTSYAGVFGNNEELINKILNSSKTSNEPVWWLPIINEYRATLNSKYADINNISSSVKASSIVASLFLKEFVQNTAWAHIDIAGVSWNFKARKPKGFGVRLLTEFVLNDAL
For `O=C(NCCCN1CCCC1=O)c1cc(NS(=O)(=O)c2ccc(F)cc2)cc(NS(=O)(=O)c2ccc(F)cc2)c1`, the inhibition was 22.7%.

`O=C(CSc1ncnc2nc[nH]c12)Nc1ccccc1C(F)(F)F`: the inhibition is 12%. The same measure for `O=C(CSc1ncnc2nc[nH]c12)Nc1ccc(Br)cc1Cl`: 9.25%; for `Cc1cccc(NC(=O)CSc2ncnc3nc[nH]c23)c1`: 56.5%.

With `Cc1cccc(NC(=O)CSc2ncnc3nc[nH]c23)c1C`, the inhibition was 43.9%. With `O=C(O)COc1cccc(NC(=O)C2CCCO2)c1` (stereo not drawn), the inhibition was 5.81%. Turning to `C=CCn1c(O)c(N=Nc2nc3ccccc3c(=O)n2-c2ccccc2)c2ccccc21`, the inhibition is -2.79%.

As to `O=C(CCCO)N/N=C/c1ccccc1[N+](=O)[O-]`, the inhibition was 8.09%. With `O=C(CSc1nc(O)c(-c2ccccc2)c(=O)[nH]1)N1CCOCC1`, the inhibition is 12.3%. With `CCOc1ccc(N2C(=O)C3Sc4[nH]c(=O)sc4C(c4ccc(OC)c(OC)c4)C3C2=O)cc1` (stereo not drawn), the inhibition is -5.76%.

Turning to `Cc1cc(NC(=O)C2CC=CCC2C(=O)O)no1` (stereo not drawn), the inhibition is 41.7%.

`Cc1ccc(N2CCN(C(=O)c3ccccc3NC(=O)C3CC=CCC3C(=O)O)CC2)cc1` (stereo not drawn): the inhibition was 49.9%.

As to `Cc1ccc(C)c(NC(=O)C2CC3c4ccccc4C2c2ccccc23)c1` (stereo not drawn), the inhibition is -1.72%. To `O=C(O)C1CC=C(Cl)CC1C(=O)NCc1ccccc1` (stereo not drawn) belongs 36.4%; to `Cc1ccccc1NC(=O)C1CC(Cl)=CCC1C(=O)O` (stereo not drawn), 43.5%. With `O=C(O)C1CC=CCC1C(=O)Nc1ccccc1C(=O)N1CCN(c2ccc(F)cc2)CC1` (stereo not drawn), the inhibition is 23.1%.

As for `O=C(NCCN1CCN(c2cccc(Cl)c2)CC1)C1CCCN(S(=O)(=O)c2cnc[nH]2)C1` (stereo not drawn), the inhibition is -4.03%. Regarding `NC(=O)CN1CCN(c2ccccc2F)CC1`, the inhibition was 4.96%. In the case of `C/C(=N/NC(=O)c1cn(-c2cccc(C)n2)cn1)c1ccc(C)cc1`, the inhibition was -2.51%. The same measure for `CCOC(=O)c1ccc(-n2c(CN(CC)CC)nc3ccc([N+](=O)[O-])cc3c2=O)cc1`: 2.23%; for `Brc1cc2[nH]cnc2c2ccccc12`: 4.81%; for `Cn1c(N)c(C(=O)COc2ccc(C#N)cc2)c(=O)n(C)c1=O`: 7.75%. Take `O=c1c(N2CCOCC2)coc2ccccc12`: the inhibition was 9.22%. To `CCCCc1sc(-c2c(C#N)c(N)nc3c2CCCCC3)cc1[N+](=O)[O-]` belongs 1.41%; to `O=C(CN1C(=O)C2C3C=CC(C4CC34)C2C1=O)Nc1cccc2ncccc12` (stereo not drawn), 6.24%; to `O=C(CN1C(=O)C2C3C=CC(C4CC34)C2C1=O)NCc1ccco1` (stereo not drawn), 1.4%. Regarding `CCOc1ccc(-n2c(Cc3cc(=O)[nH]c(=O)[nH]3)nnc2SCc2cccnc2)cc1`, the inhibition is 6.43%.

For `COc1ccc(N2CC(O)(c3ccc(C)cc3)[N+]3=C2CCCC3)cc1` (stereo not drawn), the inhibition is 1.14%. With `CC(C)OC(=O)c1cc(C(=O)c2cc(Br)ccc2O)coc1=N`, the inhibition was 0.53%. The same measure for `COC(=O)c1cc(C(=O)c2cc(Cl)ccc2O)coc1=N`: 10.7%.

As for `CC(C)OC(=O)c1cc(C(=O)c2cc(Cl)ccc2O)coc1=N`, the inhibition is -2.46%. In the case of `COCCOC(=O)c1cc(C(=O)c2cc(Cl)ccc2O)coc1=N`, the inhibition is 12.5%.

`Cn1c(CC(=O)c2ccc(Br)cc2)[n+](C)c2ccccc21`: the inhibition is 2.42%. As for `Nc1nc(CSc2ncn[nH]2)nc(Nc2ccc(F)cc2)n1`, the inhibition was -4.26%. To `O=S(=O)(c1ccc2c(c1)OCCO2)N1CCC(n2nnc3cc(F)ccc32)CC1` belongs 4.13%. The same measure for `CC1(C)CC(=O)c2sc(NS(=O)(=O)c3ccc(Br)cc3)nc2C1`: 18.8%.

`CC1(C)CC(=O)c2sc(NS(=O)(=O)c3ccc(F)cc3)nc2C1`: the inhibition was 48.1%. `c1ccc(-c2nc3nc4ccccc4nc3n2Cc2ccco2)cc1`: the inhibition was 1.08%. In the case of `COc1ccc(-c2noc(CCCC(=O)N3CCOCC3)n2)cc1`, the inhibition is -3.55%. Consider `COc1cc(/C=N/N=C2/NC(=O)C(CC(=O)O)S2)ccc1OCc1ccc(Cl)cc1` (stereo not drawn), for which the inhibition was 23.2%. For `CCOc1cc(/C=N/N=C2/NC(=O)C(CC(=O)O)S2)ccc1OCc1ccc(Cl)cc1` (stereo not drawn), the inhibition was 5.31%.

As for `CCOc1ccc2[nH]c(=O)c(CN(CCO)C(=O)CC)cc2c1`, the inhibition is -5.26%. On to `COC(=O)c1oc2ccc(Br)cc2c1NC(=O)c1ccccc1`, for which the inhibition was 14.5%.

`Nc1c(C(=O)c2ccccc2)oc2ccc(Br)cc12`: the inhibition is -7.77%. Consider `C=CCNCCOc1c(C)cc(C)cc1Cl`, for which the inhibition was 20.1%. To `CC1(C(=O)OCC(=O)Nc2ccccc2)CC1(Cl)Cl` (stereo not drawn) belongs 1.25%. To `CCN(C(=O)Cn1cnc2cc([N+](=O)[O-])ccc2c1=O)C1CCS(=O)(=O)C1` (stereo not drawn) belongs 12.2%; to `Cc1ccc(-c2nc(N=Nc3ccc(O)cc3)n[nH]2)cc1`, 12.9%; to `Oc1ccc(-c2cccc(-c3ccc(O)cc3)n2)cc1`, 1.28%. With `CCOc1ccc(/C=C2\SC(=S)N(CCC(=O)O)C2=O)cc1`, the inhibition was 6.65%. The same measure for `O=C(O)c1ccc(N2C(=O)CC(N3C(=O)/C(=C/c4ccc(Cl)cc4)SC3=S)C2=O)cc1` (stereo not drawn): 6.02%. On to `Cc1ccc(NC(=O)/C=C/c2ccco2)nc1`, for which the inhibition is 11.5%. As to `O=C(Nc1ccccc1N1CCCC1)c1ccc([N+](=O)[O-])cc1Cl`, the inhibition was 9.68%. The same measure for `CCCCN1C(=O)/C(=C/C=C2\SCCN2C)SC1=S`: -4.21%. In the case of `CCN1C(=O)/C(=C/C=C2/SCCN2C)SC1=S`, the inhibition is -8.41%. Consider `Cc1ccc(S(=O)(=O)N(CC(=O)Nc2ccccc2C(=O)O)c2ccccc2)cc1`, for which the inhibition is 4.48%. To `Cc1ccc(S(=O)(=O)N(CC(=O)Nc2ccccc2C(=O)O)c2ccccc2C)cc1` belongs 2.3%; to `COc1ccc2sc(C)[n+](C)c2c1`, -2.85%; to `COc1ccc(N2C(=O)c3ccccc3C2=O)cc1`, -7.95%. The same measure for `COc1ccc(C(O)(C(=O)NNc2ccc(C)cc2)c2cccs2)cc1` (stereo not drawn): 15.2%; for `O=[N+]([O-])c1ccc(-c2cc(-c3ccncc3)nc3ccc4ccccc4c23)cc1`: -5.09%; for `CC1=C(O)C(=O)OC1c1c(Cl)cccc1Cl` (stereo not drawn): -5.75%. `CCCCSc1nc(C)[nH]c1[N+](=O)[O-]`: the inhibition was -54.3%. `Cc1ccc(Nc2ncnc3nc[nH]c23)cc1Cl`: the inhibition is 6.48%. The same measure for `COc1ccccc1Nc1ncnc2nc[nH]c12`: 38.3%; for `Cc1ccc(-c2nnc(SCC(=O)N/N=C/c3c(C)nn(-c4ccccc4)c3C)n2-c2ccccc2)cc1`: -0.81%.

On to `CC(Sc1ccccc1)C(=O)Nc1ccc(S(=O)(=O)N2CCOCC2)cc1` (stereo not drawn), for which the inhibition is 11.8%.

For the compound `CC(Sc1ccc(Cl)cc1)C(=O)Nc1ccc(S(=O)(=O)N2CCOCC2)cc1` (stereo not drawn), the inhibition was 1.19%. With `CCc1ccccc1NC(=O)C1C(c2ccccc2)C1(Cl)Cl` (stereo not drawn), the inhibition is -8.78%.

As to `O=C(Nc1ccccc1NC(=O)c1c(F)c(F)c(F)c(F)c1F)c1c(F)c(F)c(F)c(F)c1F`, the inhibition was 8.25%.

In the case of `CC(C)N(Cc1nc(-c2ccc3c(c2)OCO3)no1)Cc1nccn1C`, the inhibition is -7%. The same measure for `Cc1[nH]nc2c1C1(CCN(Cc3ccccc3)CC1)C(C#N)=C(N)O2`: 42.9%; for `CC(C)c1[nH]nc2c1C1(CCN(Cc3ccccc3)CC1)C(C#N)=C(N)O2`: 30.2%; for `Cc1sc(NC(=O)c2cccc([N+](=O)[O-])c2)c(C(N)=O)c1-c1ccc(C(C)(C)C)cc1`: 6.91%. Take `Cc1csc(NC(=O)[C@@H]2CCCN2C(=O)c2cccs2)n1`: the inhibition was -1.96%.

As to `CC1=C(C(=O)OCc2ccccc2)C(c2ccc(Cl)cc2Cl)NC(=O)N1CCCC(=O)O` (stereo not drawn), the inhibition was 0.51%. As to `CC1=C(C(=O)OCc2ccccc2)C(c2ccc(Cl)cc2)NC(=O)N1CCCCCC(=O)O` (stereo not drawn), the inhibition was 47.3%. The same measure for `N#Cc1ccc(C(=O)CSc2n[nH]c(=O)n2Cc2ccco2)cc1`: -0.26%.

`COc1ccc(Cc2nnc(NS(C)(=O)=O)s2)cc1`: the inhibition is 11.1%. Turning to `COc1ccc(Cc2nnc(NS(=O)(=O)c3ccccc3)s2)cc1`, the inhibition was 52.4%. On to `O=C(O)COc1ccc(NC(=O)c2cccs2)cc1`, for which the inhibition is 16.1%.

`COc1ccc(NC(=O)c2cccs2)cc1`: the inhibition was -8.71%. With `Cc1cccc(Oc2ccc(NC(=O)c3ccccc3C(=O)O)cc2)c1`, the inhibition is 2.06%. The same measure for `O=C(Nc1cccc(Oc2ccc(C(=O)O)c(C(=O)O)c2)c1)c1ccc(-c2ccccc2)cc1`: 38.5%; for `CC(=O)Nc1ccccc1N(CC(O)Cn1c2ccccc2c2ccccc21)S(=O)(=O)c1ccc(C)cc1` (stereo not drawn): 11.1%.

Turning to `CC(=O)CSc1nnc(Cc2ccc3c(c2)OCO3)o1`, the inhibition is -2.53%.

Consider `Cc1ccc(NC(=O)CN2C(=O)N/C(=C/c3ccc(C)o3)C2=O)cc1`, for which the inhibition was 71.1%.

For the compound `Cc1ccc(NC(=O)CN2C(=O)N/C(=C/c3ccc(C)s3)C2=O)cc1`, the inhibition was -4%.

As to `CCn1cc(C(=O)OCC(=O)N2C(C)CCCC2C)c(=O)c2ccc(C)nc21` (stereo not drawn), the inhibition is 0.44%. On to `CCSc1nc(O)c(C2OC(=O)c3c2ccc(OC)c3OC)c(=O)n1CC` (stereo not drawn), for which the inhibition was 41.4%.

For `CCCCSc1nc(O)c(C2OC(=O)c3c2ccc(OC)c3OC)c(=O)n1C` (stereo not drawn), the inhibition is 44.3%. For `CCCCSc1nc(O)c(C2OC(=O)c3c2ccc(OC)c3OC)c(=O)n1-c1ccccc1` (stereo not drawn), the inhibition was 32%. To `CCCSc1nc(O)c(C2OC(=O)c3c2ccc(OC)c3OC)c(=O)n1-c1ccccc1` (stereo not drawn) belongs 31.4%.
